DT40 TDP1 CPT: DT40-hTDP1 cell growth loss with CPT; chicken DT40 Tdp1-/-;hTDP1 cells + 20 nM CPT, ATP luminescence, 48 h; Potency, µM (series often up to 46.2 µM), most hits filed as inhibitors; hit rate 12% among 420,000; AID 686979; also: nearly all actives have a fitted effect of over 55% in size
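Chicken DT40 Tdp1-/- cells stably complemented with human TDP1 were seeded at 400 cells/well in medium containing 20 nM camptothecin, exposed to pin-transferred compounds, and grown at 37 °C for at least 48 hr. Viability was read as ATP luminescence.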
HT1080-NT tox: kills 2HG-producing HT-1080-NT fibrosarcoma cells; HT-1080-NT fibrosarcoma viability, CellTiter-Glo ATP luminescence, 48 h; Potency, µM (top dose mostly 46.1 µM), hits mostly cytotoxic; hit rate 1.6% among 360,000;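 also: NT is the 2HG producing partner of a matched IDH1 knockdown line; nearly all actives have a fitted effect of over 55% in size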
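Luminescent CellTiter-Glo readout after 48 hours of compound exposure at 37 degrees C defined viability of HT-1080-NT cells. Activity was normalized to DMSO wells and cell-free media wells; concentration-response curves were fitted and assigned curve classes.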
ELG1 repair inh: ELG1-dependent DNA repair inhibition. HEK293T ELG1-luciferase reporter, luminescence, 16 h; DNA damage induced by 5-fluorouridine. Potency, µM (highest dose often 46.1 µM), most hits filed as inhibitors. hit rate 2.3% among 330,000; also: nearly all actives have a fitted effect of over 55% in size
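5-Fluorouridine DNA damage + compound/DMSO, 2,000 cells/well, 16 h, 37 °C/5% CO2. ONE-Glo, 30 min RT, luminescence. Readout = decrease in reporter signal.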
IL1B secr inh: inflammasome signaling inhibition, IL-1 beta readout; activity change, % at 57.5 µM; AID 743279; hit rate 4.7% among 360,000; THP-1 LPS/ATP IL-1B secretion, AlphaLISA, 16 h; active compounds read low; in the data active = activity change below about -50%; inconclusive = mostly about -30% to -49%
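THP-1 cells pretreated 1 hr with compounds (up to 57.5 uM final), then stimulated with LPS (250 ng/mL final) plus ATP (1.25 mM final); secreted IL-1B measured by AlphaLISA after 16 hr, decreased signal indicating inhibition.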
TDP1 cell noCPT: qHTS for Inhibitors of human tyrosyl-DNA phosphodiesterase 1 (TDP1): qHTS in cells in absence of CPT. DT40 Tdp1-/- hTDP1 cells, no CPT, ATP luminescence, 48 h. Potency, µM (titrated, usually from 46.2 µM), usual class: inhibitors. hit rate 15% among 420,000. AID 686978, 2013; also: nearly all actives have a fitted effect of over 55% in size
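A cellular qHTS used chicken DT40 cells lacking endogenous Tdp1 but carrying stably transfected human TDP1. Compounds were applied without camptothecin, and cell growth kinetics were judged by ATP-dependent luminescence after ≥48 hr.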
HT1080 IDH1KD tx: kills HT-1080 cells with IDH1 knockdown; Potency, µM (highest dose often 46.1 µM), actives largely listed as cytotoxic; hit rate 2% among 360,000; HT-1080 IDH1 knockdown viability, ATP luminescence, 48 h; AID 686971
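Assay cells: HT-1080 with IDH1 knockdown, 750 per well, RPMI/5% FBS. Exposure: 48 h at 37 °C following 2 h pre-incubation. Read: CellTiter-Glo luminescence; fitted concentration-response, curve class assigned.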
Numbers stand for hits; - = inactive; ? = inconclusive; . = no result shown. This is a sample that favours compounds with a hit; in the whole collection about 19% have one here. Unless noted, calls follow the shape of the dose curve; as a rule, active = well fitted curve in the direction sought with a large enough effect; inconclusive = small, poorly fitted or top-dose-only effect, or another doubt; inactive = no such curve, though single readings can be large; an effect the other way counts as inactive or inconclusive.

SMILES	DT40 TDP1 CPT	HT1080-NT tox	ELG1 repair inh	IL1B secr inh	TDP1 cell noCPT	HT1080 IDH1KD tx
CCCC(C)CO (stereo unspecified)	-	.	-	-	-	.
COc1cc(N2C(=O)C=CC2=O)c(OC)cc1Cl	1.8µM	18µM	-	?	1.3µM	?
Cc1ccc(NC(=S)N(CCN(C)C)Cc2cc3cc(C)cc(C)c3[nH]c2=O)cc1	?	-	-	-53	4.6µM	-
C[C@@H]1[C@H](c2ccccc2)OCCS(=O)(=O)N1Cc1cccc(Cl)c1	?	.	.	.	13µM	.
Cn1c(=O)n(C/C=C/c2ccccc2)c(=O)c2c1nc1n2CCN1c1ccccc1	-	.	.	.	-	.
C1=Cc2ccccc2/C1=C\c1ccc2c(c1)OCO2	-	.	.	.	-	.
COc1ccccc1/C=N/N1CCN(c2ccc(Cl)cc2)CC1	-	-	-	-	-	-
COc1ccc(C(O)c2nc(-c3cccc(C(=O)O)c3)cs2)cc1 (stereo unspecified)	-	-	.	-	-	-
CCOC(=O)/C(C#N)=C/c1cc(C)n(-c2ccc(C)cc2)c1C	18µM	-	?	-	18µM	?
COc1cccc(C2(O)C(=O)Nc3ccccc32)c1 (stereo unspecified)	-	-	-	-	-	-
COc1ccc(NC(=O)c2cc3ccccc3cc2OC)cc1	29µM	16µM	?	-	?	16µM
O=C(NCCc1ccccn1)c1c(-c2ccccc2)sc2ccccc12	?	-	-	-	16µM	-
Cc1ccc(CSc2nc3cccnc3n2Cc2ccc(C(=O)NCCc3cccs3)cc2)cc1	18µM	.	.	.	18µM	.
COc1cc(OC)cc(C(=O)Nc2ccccc2-c2nc3ccccc3s2)c1	10.3µM	.	.	.	5.8µM	.
CCCCCCSc1ccc([C@@H]2[C@H]3C(=O)N(CC)C(=O)[C@H]3[C@]3(C(=O)OC)CCCN23)cc1	21µM	-	-	-	?	-
CCCNC(=O)c1ccccc1NC(=O)c1ccccc1N(C)S(=O)(=O)c1ccc(C)cc1	?	?	23µM	-	18µM	?
CC(C(=O)NCCN1C(=O)S/C(=C\c2cccnc2)C1=O)N1C(=O)c2ccccc2C1=O (stereo unspecified)	-	-	-	-	-	-
COc1ccc(CCN(C)C(=O)c2cc(=O)c3ccccc3o2)cc1OC	-	-	?	-54	-	-
CC1CN(C(=S)NC(=O)c2ccc(Cl)cc2)CC(C)O1 (stereo unspecified)	?	-	-	-	?	-
CC1=C(C(=O)OCC2CCCO2)C(c2coc3ccccc3c2=O)C2=C(CCCC2=O)N1 (stereo unspecified)	-	-	-	-	-	-
CCn1c2ccc(C)cc2c2nnc(SCCN3CCCCC3)nc21	?	?	-	-66.4	16.4µM	23.1µM
NS(=O)(=O)c1cccc(NC(=O)COC(=O)C2(c3cccc(F)c3)CCCC2)c1	?	-	-	-53	?	-
CCCCn1nnnc1C(c1ccccc1)N1CCN(c2ncc(C(F)(F)F)cc2Cl)CC1 (stereo unspecified)	?	-	.	-	18µM	-
CN(C)CCCN(C(=O)c1ccc2c(c1)CCCC2)c1nc2ccc(F)cc2s1	21µM	-	-	.	16µM	-
CCN(Cc1cccc(F)c1)C(=O)c1ccc2ccccc2n1	-	-	?	-	?	-
SMILES	DT40 TDP1 CPT	HT1080-NT tox	ELG1 repair inh	IL1B secr inh	TDP1 cell noCPT	HT1080 IDH1KD tx
Cc1ccc(NC(=O)N2CCN(c3nnc(C)c4c(C)n(-c5ccc(Cl)cc5)nc34)CC2)c(C)c1	-	.	.	.	-	.
Cc1cccc(-c2nc3c4ccccc4nc(N4CCN(c5ccccc5F)CC4)n3n2)c1	-	.	.	.	-	.
CCC(=O)N(c1nnc(SCC(=O)c2ccc[nH]2)s1)C1CC1	-	-	?	-	-	-
CCn1nc(C(=O)NNC(=O)c2cc(Cl)ccc2OC)c2ccccc2c1=O	?	-	-	-	?	-
Cc1ccc(NC(=O)C2CCN(C(=O)N3CCOc4ccccc43)CC2)cc1	?	-	-	-	?	-
O=S(=O)(N(Cc1ccccc1)[C@@H](CO)Cc1ccccc1)N(Cc1ccccc1)[C@@H](CO)Cc1ccccc1	?	-	-	-	5.62µM	-
CC(C)C[C@H](NC(=O)C1CC(=O)N(c2ccc(F)cc2)C1)C(=O)N1CCCCC1 (stereo partly specified)	-	-	-	-	-	-
Cc1cccc(C(=O)NC(C(=O)Nc2cccc(S(=O)(=O)N3CCCC3)c2)C(C)C)c1 (stereo unspecified)	?	-	-	-	?	-
Cc1ccc(Cl)c2sc(N3CCN(C(=O)c4ccco4)CC3)nc12	?	-	?	?	16µM	-
CN(c1cccc(NC(=O)CN(c2ccc(C34CC5CC(CC(C5)C3)C4)cc2)S(C)(=O)=O)c1)S(C)(=O)=O	18µM	?	?	-	21µM	20µM
CC1CCCCN1CCCNC(=O)c1nn(C)c2c1CSc1ccccc1-2 (stereo unspecified)	?	?	?	-	?	-
O=C(Cn1c(=O)oc2ccccc21)NCc1ccc(Cl)cc1	-	.	.	.	-	.
COc1ccc(OCCNC(=O)c2ccc3nc(C)c(N(C)Cc4ccc(NC(C)=O)cc4)n3c2)cc1	16µM	-	.	-	16µM	-
COc1ccc(S(=O)(=O)Nc2ccc3c(c2)C(=O)N([C@H](C)CO)C[C@H](C)[C@@H](CN(C)S(=O)(=O)c2cn(C)cn2)OCCCC[C@H](C)O3)cc1	-	-	.	-	?	-
Cc1nn(-c2nnc(NC3CCCCC3)nn2)c(C)c1Br	-	-	?	-74.7	-	-
O=c1n(Cc2ccc(F)cc2Cl)c2ccccc2c2nc(-c3ccccc3)nn12	-	.	.	.	-	.
Clc1cccc(Cc2c(-c3cccc(Cl)c3)nc3ccc(Br)cn23)c1	?	-	.	-	?	?
COc1ccc2[nH]cc(CCNc3ncnc4ccc(-c5cccc(C#N)c5)cc34)c2c1	21µM	.	.	.	?	.
COc1ccccc1NC(=O)c1ccc2[nH]c(C)c(C)c2c1	?	-	?	-	?	-
Cc1cc(C)cc(NC(=O)CSc2nc3c([nH]c4ccccc43)c(=O)n2-c2ccc(F)cc2)c1	8.2µM	.	.	.	21µM	.
CC1C(=O)N(Cc2cn(CCC3OCCO3)nn2)CCS(=O)(=O)N1Cc1ccc(-c2ccc(Cl)cc2)cc1 (stereo unspecified)	3.7µM	?	.	-	7.3µM	?
COc1cccc(-c2cc(C(=O)NCc3ccccc3)[nH]n2)c1	-	.	.	.	-	.
CCc1ccccc1N(CC(=O)NC(C)c1ccccc1)S(C)(=O)=O (stereo unspecified)	-	-	-	-	-	-
CCC(C)N(C(=O)c1csnn1)C(C(=O)NCc1ccc(F)cc1)c1ccccc1F (stereo unspecified)	-	-	-	-	?	-
Cc1cc(C)c(Cn2c3ccccc3c3cnn(CC(=O)N4CCCCCC4)c(=O)c32)c(C)c1	23µM	.	.	.	23µM	.
COc1ccc(F)cc1COc1nc(C)nc2ccccc12	?	-	-	-	18µM	-
CCCn1c2ccccc2c2nnc(SCCN3CCOCC3)nc21	?	-	?	-	?	?
Cc1ccc(C)c(NC(=S)c2nc3ccccc3s2)c1	26µM	-	?	-	?	-
CCc1nc2c(OCc3ccc(Cl)cc3)cccn2c1N(C)C(=O)c1ccco1	16.4µM	?	.	-62.5	20.6µM	?
CC(C)(C)C(=O)COC(=O)c1ccc2c(c1)C(=O)N(Cc1ccco1)C2=O	-	-	-	-	-	-
